In PubChem BioAssay (NCI):
“And” between values parts separate entries of the source, which are not always exact repeats. Identical values can stand only once. About 83,000 compounds went through this panel and 20% of them were active in at least one assay; those are over-represented in the sample as a whole.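 Treatment: one concentration, 48 hours, 96-well format. Scoring: percent growth, with anything below 10 considered active.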 The source made the active and inactive calls.

Key:
Assay in all cases: NCI-60 one-dose screen, 48 h (100 = growth as untreated, 0 = no growth, -100 = all killed)
[1] = test system: HCT-15 colon
[2] = test system: HT29 colon
[3] = test system: SNB-75 CNS
[4] = test system: SNB-19 CNS
[5] = test system: PC-3 prostate
[6] = test system: SK-MEL-5 melanoma
[7] = test system: UACC-62 melanoma
[8] = test system: SK-MEL-28 melanoma
[9] = test system: U251 CNS; conditions: 10 µM unless noted
[10] = test system: LOX IMVI melanoma; conditions: 10 µM unless noted

Measured: growth

S=c1nc[nH]c2nc[nH]c12
15.6% (inactive) and 1.72% (active): [7]; 750 µM
inactive: [1]; 10 µM 39.1% | [1]; 50 µM 15.6% | [2]; 10 µM 41.7% | [2]; 50 µM 14.3% | [3]; 10 µM 55.9% | [3]; 50 µM 43.7% | [4]; 10 µM 96.3% | [4]; 50 µM 91.6% | [5]; 10 µM 53.5% | [5]; 50 µM 43.2% | [6]; 10 µM 61.8% | [6]; 50 µM 12.8% | [7]; 10 µM 15.8% | [7]; 50 µM 19.8% | [8]; 10 µM 114% | [8]; 50 µM 75.6%

O=C(O)c1ccc2c3ccc(C(=O)O)c4c(C(=O)O)ccc(c5ccc(C(=O)O)c1c25)c43
inactive: [1]; 10 µM unless noted 108% | [2]; 10 µM unless noted 111% | [3]; 10 µM unless noted 85.4% | [4]; 10 µM unless noted 96.8% | [9] 106% | [5]; 10 µM unless noted 101% | [6]; 10 µM unless noted 102% | [7]; 10 µM unless noted 90.9% | [10] 92.7% | [8]; 10 µM unless noted 112%

COc1ccccc1OCC(O)CO (stereo not drawn)
inactive: [1]; 10 µM unless noted 95.1% and 105% | [2]; 10 µM unless noted 100% and 103% | [3]; 10 µM unless noted 87.7% and 90.7% | [4]; 10 µM unless noted 96.4% and 84.9% | [9] 96.9% and 81.3% | [5]; 10 µM unless noted 52.3% and 91.5% | [6]; 10 µM unless noted 104% and 100% | [7]; 10 µM unless noted 100% | [10] 99.5% and 100% | [8]; 10 µM unless noted 95.5% and 108%

CN(C=O)c1ccccc1
inactive: [1]; 10 µM unless noted 95.1% | [2]; 10 µM unless noted 99.9% | [3]; 10 µM unless noted 80.6% | [4]; 10 µM unless noted 102% | [9] 93.5% | [5]; 10 µM unless noted 88.4% | [6]; 10 µM unless noted 94.5% | [7]; 10 µM unless noted 88.7% | [10] 89.5% | [8]; 10 µM unless noted 109%

CC(=O)C[n+]1ccccc1Sc1ccc(Cl)cc1
inactive: [1]; 10 µM unless noted 93.3% | [2]; 10 µM unless noted 108% | [3]; 10 µM unless noted 66.1% | [4]; 10 µM unless noted 88.7% | [9] 73% | [5]; 10 µM unless noted 58.3% | [6]; 10 µM unless noted 90.3% | [7]; 10 µM unless noted 84.6% | [10] 27.6% | [8]; 10 µM unless noted 100%

C#CCOC(=O)C(N)CS (stereo not drawn)
inactive: [1]; 10 µM unless noted 100% | [2]; 10 µM unless noted 110% | [3]; 10 µM unless noted 81.9% | [4]; 10 µM unless noted 99.7% | [9] 101% | [5]; 10 µM unless noted 90.5% | [6]; 10 µM unless noted 104% | [7]; 10 µM 88.5% | [7]; 100 µM 87.6% and 90.2% | [10] 101% | [8]; 10 µM unless noted 94.9%

O=C(c1ccccc1)C1(Br)CCCCC1
inactive: [1]; 10 µM unless noted 99.1% | [2]; 10 µM unless noted 120% | [3]; 10 µM unless noted 95.2% | [4]; 10 µM unless noted 92% | [9] 95.6% | [5]; 10 µM unless noted 99.2% | [6]; 10 µM unless noted 95.7% | [7]; 10 µM unless noted 90.5% | [10] 86.7% | [8]; 10 µM unless noted 101%

CCCCNC(=O)c1ccccc1C
inactive: [1]; 10 µM unless noted 93.4% | [2]; 10 µM unless noted 102% | [3]; 10 µM unless noted 99% | [4]; 10 µM unless noted 98.2% | [9] 99.3% | [5]; 10 µM unless noted 88.2% | [6]; 10 µM unless noted 93.3% | [7]; 10 µM unless noted 101% | [10] 96.9% | [8]; 10 µM unless noted 101%

CC(NC(=O)CCl)c1ccccc1 (stereo not drawn)
inactive: [1]; 10 µM unless noted 94.9% | [2]; 10 µM unless noted 104% | [3]; 10 µM unless noted 85.6% | [4]; 10 µM unless noted 103% | [9] 103% | [5]; 10 µM unless noted 95.2% | [6]; 10 µM unless noted 93.7% | [7]; 10 µM unless noted 102% | [10] 98.2% | [8]; 10 µM unless noted 111%

Cc1ccc([N+](=O)[O-])cc1Br
inactive: [1]; 10 µM unless noted 101% | [2]; 10 µM unless noted 70.7% | [3]; 10 µM unless noted 104% | [4]; 10 µM unless noted 97.9% | [9] 96.4% | [5]; 10 µM unless noted 94.8% | [6]; 10 µM unless noted 99.8% | [7]; 10 µM unless noted 95.8% | [10] 105% | [8]; 10 µM unless noted 104%

CN(C)CC(CN(C)C)C(O)c1ccccc1 (stereo not drawn)
inactive: [1]; 10 µM unless noted 99.3% | [2]; 10 µM unless noted 100% | [3]; 10 µM unless noted 94.5% | [4]; 10 µM unless noted 109% | [9] 99.5% | [5]; 10 µM unless noted 101% | [6]; 10 µM unless noted 106% | [7]; 10 µM unless noted 106% | [10] 97.8% | [8]; 10 µM unless noted 105%

CCN(CC)CCNC(=O)c1ccc(NCN2C(=O)NC(c3ccccc3)(c3ccccc3)C2=O)cc1
inactive: [1]; 10 µM unless noted 113% and 105% | [2]; 10 µM unless noted 108% and 112% | [3]; 10 µM unless noted 103% and 97.1% | [4]; 10 µM unless noted 109% and 105% | [9] 95.2% and 102% | [5]; 10 µM unless noted 97.6% and 93% | [6]; 10 µM unless noted 101% and 109% | [7]; 10 µM unless noted 104% and 97% | [10] 95.1% and 97.6% | [8]; 10 µM unless noted 117%
